# An excerpt weighted towards active compounds, which were near 1.8% of everything screened.
# GC-A act: GC-A (human) enzyme activation; P16066; HEK293 GC-A cells, cGMP TR-FRET, EC30 ANP; 0% at EC30 ANP, 100% saturating ANP; activation, % at 10 µM; actives 0.14% (n = 370,000); in the data active = activation above about 40%
# Target sequence (P16066 whole entry, looked up): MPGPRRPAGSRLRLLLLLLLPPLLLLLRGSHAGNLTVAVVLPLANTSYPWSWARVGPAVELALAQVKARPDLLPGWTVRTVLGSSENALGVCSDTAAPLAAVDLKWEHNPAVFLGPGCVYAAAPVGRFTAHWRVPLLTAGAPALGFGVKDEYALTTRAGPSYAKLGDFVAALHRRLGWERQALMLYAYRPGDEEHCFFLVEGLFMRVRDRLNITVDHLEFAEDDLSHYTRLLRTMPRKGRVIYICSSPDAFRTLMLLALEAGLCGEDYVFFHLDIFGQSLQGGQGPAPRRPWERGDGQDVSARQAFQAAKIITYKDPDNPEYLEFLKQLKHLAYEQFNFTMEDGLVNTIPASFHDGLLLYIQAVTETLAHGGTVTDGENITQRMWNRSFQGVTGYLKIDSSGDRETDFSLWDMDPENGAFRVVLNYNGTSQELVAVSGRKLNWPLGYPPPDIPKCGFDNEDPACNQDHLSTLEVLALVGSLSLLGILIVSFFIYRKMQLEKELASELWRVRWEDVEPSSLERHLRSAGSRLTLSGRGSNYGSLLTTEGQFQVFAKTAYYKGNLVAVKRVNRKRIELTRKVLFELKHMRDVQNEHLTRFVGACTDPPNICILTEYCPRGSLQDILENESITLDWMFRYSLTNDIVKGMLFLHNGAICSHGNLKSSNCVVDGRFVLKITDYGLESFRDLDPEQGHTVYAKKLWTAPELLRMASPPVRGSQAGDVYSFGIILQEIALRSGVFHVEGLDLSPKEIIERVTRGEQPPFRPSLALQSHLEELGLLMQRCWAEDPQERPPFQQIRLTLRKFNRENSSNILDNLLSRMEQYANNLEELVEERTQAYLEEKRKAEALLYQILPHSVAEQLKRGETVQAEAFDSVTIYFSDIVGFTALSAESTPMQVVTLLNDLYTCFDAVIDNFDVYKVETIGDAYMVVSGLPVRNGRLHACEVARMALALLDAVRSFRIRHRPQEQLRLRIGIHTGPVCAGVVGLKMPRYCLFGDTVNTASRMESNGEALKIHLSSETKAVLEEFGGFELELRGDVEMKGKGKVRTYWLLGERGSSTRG
# MsrA inhibitor: bovine MsrA inhibition; purified bovine MsrA, absorbance read-out; inhibition, % at 15.5 µM; actives 0.75% (n = 360,000);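 note: 0% = vehicle wells with enzyme and 100% = reference inhibitor wells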
# m5-HT2A agonist: mouse HTR2A agonism via beta-arrestin recruitment; P35363; CHO-K1 mHTR2A beta-arrestin complementation, luminescence; percent of 30 µM serotonin response; activation, % at 7.6 µM; actives 0.66% (n = 360,000);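 active = activation above a run cutoff, the mean activation of all tested compounds plus 3 SD, cut at about 14% in these data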;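 note: 0% = plate median of compound wells and 100% = 30 µM serotonin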
# GC-B act: GC-B (human) receptor activation | P20594 | activation, % at 10 µM | HEK293-GC-B cells, CNP EC30, cGMP TR-FRET; 0% at EC30 CNP, 100% saturating CNP | actives 0.11% (n = 370,000);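 active = activation at 10 µM reaching about 35% in either raw or pattern-adjusted values, limit read from the data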
# MsrA act: activators of bovine methionine sulfoxide reductase A | purified bovine MsrA, absorbance read-out | activation, % at 10.6 µM | actives 0.3% (n = 360,000); in the data active = activation above about 7.5%;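 note: 0% = vehicle and 100% = reference activator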
# MsrA conf: confirmation of bovine MsrA inhibitors. shares compounds with MsrA inhibitor. actives 41% (n = 2,300). inhibition, % at 15.5 µM. purified bovine MsrA, absorbance read-out;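 note: coupled to thioredoxin reductase with NADPH and selenocystamine and DMSO as substrate; 0% = vehicle only and 100% = full effect of reference inhibitor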
# Starred values were filed as active, the others as inactive; nt = not tested or not shown. Cut-off read from the data, not from the text of the source, unless noted: active = inhibition above about 4.5%; inactive = the rest.
SMILES,GC-A act,MsrA inhibitor,m5-HT2A agonist,GC-B act,MsrA act,MsrA conf
Cc1cc(=O)[nH]c(N/N=C/C=C/c2ccccc2)n1,-9,11*,3,-14,-8,4
CCC[C@H]1[C@@H](NC(=O)Nc2ccc3c(c2)OCO3)CC[C@@]23CCCN2C(=O)CCC[C@@H]13,-12,nt,nt,-14,nt,nt
O=c1c2ccccc2n(Cc2ccco2)n1[C@@H](Cc1ccccc1)Cn1cc(C2CCCC2)nn1,-22,nt,nt,-12,nt,nt
Cc1[nH]cnc1/C=N\NC(=O)c1cccc(S(=O)(=O)N(C)C)c1,1,nt,nt,10,nt,nt
NC(=S)N/N=C/c1cccc(/C=N/NC(N)=S)c1,3,2,6,1,-1,nt
COc1cc(SC)ccc1C(=O)OCC(=O)NCC(C)C,3,0,0,-1,-2,nt
O=C(O)c1cc(N/N=C/C=C/c2ccccc2)ccc1Cl,-1,5.1*,-2,0,-5,4
N#Cc1c(-n2cccc2C=O)sc2c1CCCC2,1,11*,1,-4,-5,10.0*
O=c1[nH]c(/C=C/c2ccc([N+](=O)[O-])cc2)c([N+](=O)[O-])c(=O)[nH]1,3,5.4*,-6,-6,-6,5.6*
Cc1ccc(C(=O)N/N=C/C=C/c2ccccc2)cc1,0,4.9*,-2,1,-5,4.6*
O=C(C(=O)c1ccc(O)c(O)c1)c1ccc(O)c(O)c1,-2,7.6*,2,1,0,8.3*
Cc1cc(C(=O)N/N=C/C=C/c2ccccc2)c(C)o1,-1,4.7*,-6,3,-5,4
Cc1ccccc1NC(=O)CCS(=O)(=O)c1ccccc1,3,nt,nt,2,nt,nt
COc1ccc(-c2nc(C)c(C(C)=O)n2O)cc1[N+](=O)[O-],1,4.8*,-5,-2,-4,3
COc1ccc(-c2csc(C)n2)cc1Br,-3,7.9*,-1,7,-4,5.2*
c1ccc(-c2onc3cc4c(cc23)OCCO4)cc1,-4,5.1*,-4,3,0,2
Cc1cc(=O)[nH]c(N/N=C/c2ccc(Br)s2)n1,-2,5.5*,-5,-4,-5,4
Cc1ccc(-n2ccc(=O)c(C(=O)Nc3ccc(S(=O)(=O)Nc4nccc(C)n4)cc3)n2)cc1,-9,2,7,2,-6,nt
Cc1ccc(N=Cc2ccc(N(C)C)cc2)cc1,2,6.5*,-1,-6,-5,4
NC(=S)N/N=C/C=C/c1ccccc1,-3,5.2*,3,-2,-8,5
CCCCc1cc(=O)oc2cc(C)cc(OC(C)C(=O)NCc3ccccn3)c12 (stereo not given),-20,6.4*,0,-12,-3,0
Cc1ccc(OCc2nnc(SCC(=O)Nc3cccc4ccccc34)n2Cc2ccco2)cc1,-3,nt,nt,2,nt,nt
Cc1nc(/N=C\c2ccc(N(C)C)cc2)sc1C,2,5.8*,1,3,-2,3
CN(C)c1ccc(/C=N/NC(=O)c2ccc3nc[nH]c3c2)cc1,-9,4.9*,1,-18,-3,4.9*
CCC(=O)N1CCc2cc(Br)cc(S(=O)(=O)NCc3ccco3)c21,nt,nt,-4,nt,-9,nt
SMILES,GC-A act,MsrA inhibitor,m5-HT2A agonist,GC-B act,MsrA act,MsrA conf
CSc1ccc(/C=N/NC(=O)c2ccc3nc[nH]c3c2)cc1,-2,5.1*,-3,1,-5,6.1*
CN(CC(=O)Nc1ccccc1Br)C(=O)c1sccc1-c1ccccc1,-2,1,0,-1,-5,nt
COC(=O)C1CN(Cc2cn(Cc3ccc(Cl)cc3)nn2)CCS(=O)(=O)N1Cc1ccc(OC)cc1 (stereo not given),-2,nt,nt,-6,nt,nt
CCOC(=O)N(C)[C@H]1C[C@H]2c3[nH]c4cccc(-c5cccc(F)c5)c4c3CCN2C(=O)[C@H]1[C@H](C)O,-2,nt,nt,3,nt,nt
CC(=O)COc1c(-c2ccco2)oc2ccccc2c1=O,1,4.8*,-3,-5,-5,4
CSc1ccc(/C=N/Nc2nc(C)cc(=O)[nH]2)cc1,-8,4.9*,-7,-11,-5,4
Cc1ccc(NS(=O)(=O)c2cc(C(N)=O)ccc2C)cc1,-5,0,3,-5,-2,nt
CCN(CC)CCCNC(=O)C1(N[C@@H](Cc2c[nH]c3ccccc23)C(=O)NCC(OC)OC)CCCCC1,0,nt,nt,1,nt,nt
Cc1cc(=O)[nH]c(N/N=C/c2ccc(O)c(O)c2)n1,-5,4,-6,-1,-6,nt
COc1cc(-c2csc(C)n2)ccc1O,0,-2,-6,0,-3,nt
COc1ccc2cc3cc(C(=O)NCc4ccccn4)oc3nc2c1,6,8.0*,1,4,-5,5.6*
CCCCc1n[nH]c2c1/C(=N/OCC)CC(C)(C)C2,-2,19*,0,-1,-2,13*
Cc1c(C#N)c(N=CN(C)C)c(C(=O)c2ccccc2)n1-c1ccc(Br)cc1,-17,5.3*,3,0,-9,7.3*
COc1ccc2cc3cc(C(=O)NCc4ccco4)oc3nc2c1,6,4.8*,7,-1,-3,2
C[C@@H]1CCCCO[C@@H](CN(C)Cc2ccccc2)[C@@H](C)CN([C@H](C)CO)C(=O)c2cc(N(C)C)ccc2O1,4,1,4,1,-10,nt
O=C(O[C@H]1CC[C@@]23CCCN2C(=O)CCC[C@H]3C1)N1CCN(c2ccccc2)CC1,-1,nt,nt,-1,nt,nt
Cc1occc1C(=O)N/N=C/C=C/c1ccccc1,-4,5.5*,7,-6,-6,5.1*
CN(C)c1ccc(C=Nc2ccc(N(C)C)cc2)cc1,-28,7.2*,0,-55,1,4.8*
CCCCc1n[nH]c2c1/C(=N/O)CC(C)(C)C2,-3,0,-4,3,-2,nt
Cc1ccc(S(=O)(=O)N(C)/N=C/c2ccc(N(C)C)cc2)cc1,1,6.1*,-6,2,-2,2
Cc1ccnc(NC(=O)c2cccc(OC(F)F)c2)n1,0,0,-5,0,-3,nt
COCCCN1C(=O)[C@H](CC(=O)NCc2cccs2)[C@]2(C(=O)OC)CCCCC=C12,3,nt,nt,-7,nt,nt
O=Cc1cccn1-c1sc2c(c1C(=O)O)CCCC2,3,0,2,2,-2,nt
CCc1nnc(NC(=O)CCS(=O)(=O)c2ccc(C)cc2)s1,-1,0,0,-2,-7,nt
C=CCN1C(=O)[C@@H](CC(=O)NCCc2ccccc2OC)[C@]2(C(=O)OCC)CCCCC/C=C/12,1,nt,nt,5,nt,nt
COc1ccc2nc3oc(C(=O)NCc4cccs4)cc3cc2c1,3,0,-4,8,-6,nt
O=C1c2ccccc2-c2onc3ccc(NCc4ccco4)c1c23,nt,nt,-4,nt,-3,nt
N#C/C(=C\c1ccco1)C(=O)Nn1cnnc1,-2,7.5*,2,7,-11,5.7*
